Bioassay records (PubChem BioAssay)
KAT2A inh – qHTS Assay for Inhibitors of GCN5L2; Histone acetyltransferase KAT2A (Homo sapiens), Q92830; GCN5L2 HAT assay, ThioGlo1 CoA-SH fluorescence; Potency, µM (top dose mostly 58.9 µM), most hits filed as inhibitors; 0.21% of 390,000 active; AID 504327, 2011
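qHTS, 1536-well. 20nM enzyme, pH 7.5 HEPES/EDTA/Tween-20 buffer; 15 min compound preinc., RT. Start: 75uM H3(1-25), 70uM AcCoA, 50uM ThioGlo1. Read Ex340/Em540 at t=0 (autofluorescence flag) and t=20 min.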
VDR inhibitor – Inhibitors of the vitamin D receptor (VDR): qHTS. 0.93% of 400,000 active. Potency, µM, hits mostly inhibitors. AID 504847, 2011. VDR-SRC2-3 peptide fluorescence polarization, 2 h. Vitamin D3 receptor (Homo sapiens), P11473
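Compounds are added to VDR with labelled SRC2-3 coactivator peptide and held 2 h at room temperature. Inhibition of the VDR–peptide interaction is then read as a change in fluorescence polarization.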
PKM2 act – qHTS Assay for Activators of Human Muscle isoform 2 Pyruvate Kinase. Potency, µM (series often up to 57.5 µM), hits mostly activators. 0.34% of 260,000 active. Pyruvate kinase PKM (Homo sapiens), P14618. purified PKM2, Kinase-Glo ATP luminescence, activation; response scale: 0% is enzyme alone, no compound. AID 1631, 2009; further: nearly all actives have a fitted effect of over 55% in size
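Purified hPK-M2 (>95%) run at intermediate activity with 0.1 mM ADP and 0.5 mM PEP in 50 mM imidazole pH 7.2, KCl, MgCl2; 1 h room temperature. ATP formed read by Kinase-Glo luminescence; normalized to uninhibited and no-enzyme controls.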
GLS inh – qHTS for Inhibitors of Glutaminase (GLS) | Potency, µM (top dose mostly 45.5 µM), actives largely listed as inhibitors | GLS enzymatic activity, qHTS titration | 0.21% of 410,000 active
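Read-out is an Amplex red fluorescence increase coupled through glutamate oxidase and HRP, measured before and after 30 min room-temperature incubation. hKGA is in 45 mM KH2PO4 (pH 8.2) with 0.02% Tween-20; glutamine added as 1mM solution.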
Mito fusion act – qHTS Assay for Small Molecule Inhibitors of Mitochondrial Division or Activators of Mitochondrial Fusion | 0.23% of 320,000 active | Potency, µM (highest dose often 46.1 µM), most hits filed as activators | S. cerevisiae fusion-defective mutant growth rescue, CellTiterGlo 48 h; further: nearly all actives have a fitted effect of over 45% in size
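Yeast fusion mutant, YPEG (non-fermentable carbon), compound, 48 h at 37C non-permissive; CellTiterGlo added, 10 min RT, luminescence read. Rescued growth = division inhibition.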
PLK1 PBD block – qHTS for Inhibitors of PLK1-PDB (polo-like kinase 1 - polo-box domain): Primary Screen; 2.8% of 360,000 active; Serine/threonine-protein kinase PLK1 (Homo sapiens), P53350; Plk1 PBD binding of FITC phosphopeptide, fluorescence polarization; Potency, µM, actives largely listed as inhibitors; further: series mostly up to about 57 µM; nearly all actives have a fitted effect of over 65% in size
Hits are given with their value; . = inactive; ? = inconclusive; / = no result shown; ! = a repeat was not active; [ ] = remark or other dose. A selection: hits, their analogues and other compounds. The true share with any hit is near 3.4%. The call rests on the fitted dose curve; in most records, active means well fitted curve in the direction sought with a large enough effect; inconclusive means small, poorly fitted or top-dose-only effect, or another doubt; inactive means no such curve, though single readings can be large; an effect the other way counts as inactive or inconclusive.

SMILES	KAT2A inh	VDR inhibitor	PKM2 act	GLS inh	Mito fusion act	PLK1 PBD block
O=[N+]([O-])c1ccc(NCCCc2ccccc2)cc1	/	/	/	.	/	.
Cc1[nH]n(-c2ccccc2)c(=S)c1C=Nc1cccc([N+](=O)[O-])c1	10µM	22µM	.	.	.	3.4µM
COc1ccc(C(=O)Nc2ccccc2C(=O)NC(Cc2c[nH]c3ccccc23)C(=O)O)cc1 (stereo unspecified)	.	.	.	.	.	24µM
CCn1cc(C(=O)N2CC(C)CC(C)C2)c(=O)c2cc(S(=O)(=O)N(C)C)ccc21 (stereo unspecified)	.	.	.	.	.	21µM
CCS(=O)(=O)C1=NSC2=NC(=O)/C(=C\c3ccc(OC(=O)c4ccco4)cc3)C(=N)N21	.	?	/	.	.	?
COC(=O)C[C@H]1C=C[C@H](NC(=O)c2ccccn2)[C@@H](CO)O1	/	/	/	/	/	.
CCSc1nc(=S)cc(C)[nH]1	.	79.4µM	.	.	.	26.7µM
Cc1cc(C)cc(N2C(=O)CC(Sc3ncn[nH]3)C2=O)c1 (stereo unspecified)	.	.	.	.	.	24µM
Cc1c(C(=O)c2ccc(Cl)cc2Cl)cnc2cc3c(cc12)OCO3	.	?	.	.	13µM	30µM
Cc1ccc(CCNC(=O)Cn2ccc3cc(S(=O)(=O)N4CCCC4)ccc32)cc1	.	.	/	.	.	.
COc1cccc(-c2ncc3ccccc3c2COC(=O)c2ccc(F)cc2)c1	.	.	/	.	.	.
CO/N=C(\C(=O)NC1C(=O)N2C(C(=O)OCOC(=O)C(C)(C)C)=C(/C=C\c3scnc3C)CSC12)c1csc(N)n1 (stereo unspecified)	.	35µM	/	.	/	/
Cc1ccc(/C=N/n2c(-c3cccs3)n[nH]c2=S)cc1	.	.	.	.	.	?
COc1ccccc1-c1cnn2c(NC3CCCC3)cc(C)nc12	.	.	/	.	.	.
CCN(CCn1cccn1)C(=O)C1CCC(=O)N(CCc2cccc(F)c2)C1 (stereo unspecified)	.	.	.	.	.	.
CC1CC(C)CN(C(=O)c2cccc(S(=O)(=O)Nc3cc(C(F)(F)F)ccc3Cl)c2)C1 (stereo unspecified)	.	.	.	.	15.8µM	.
COc1ccc(C2(CNC(=O)c3cccc([N+](=O)[O-])c3)CCOCC2)cc1OC	.	?	.	.	.	15µM
N#Cc1c(NC(=O)c2ccc([N+](=O)[O-])o2)sc2c1CCC2	.	.	.	.	.	.
COc1ccc([N+](=O)[O-])cc1NC(=S)NC(NC(C)=O)C(Cl)(Cl)Cl (stereo unspecified)	.	.	.	.	.	27µM
COc1ccc(NC(=O)CN(C)C(=O)c2cc3c(s2)CCC3)cc1	?	.	/	.	.	7.52µM
O=C(O)c1ccccc1Nc1cccc(OCc2ccc3ccccc3n2)c1	28µM	.	/	.	15µM!	.
COC(=O)c1nccnc1N	/	.	/	.	/	.
CCn1c(SCC(=O)Nc2cccc(C)c2)nc2nc3c(cc2c1=O)COC(C)(C)C3	.	.	14µM	.	.	.
COc1cccc(C2=Nc3cccc4cccc(c34)N2)c1	.	.	.	11.2µM	.	.
CCOC(=O)COc1ccc2ccccc2c1/C=C/[N+](=O)[O-]	.	25µM	?	.	.	6µM
O=C(O)c1cccc(CN2C(=O)SC(Nc3cccc4ccccc34)C2=O)c1 (stereo unspecified)	14µM	.	?	?	.	?
O=[N+]([O-])c1ccc(-c2c[nH]c(=S)[nH]2)cc1	?	?	.	.	.	7.5µM
CCN1/C(=C/C=C/c2sc3ccccc3[n+]2CC)Sc2ccccc21	?	7.9µM!	/	.	.	.
CC(OC(=O)CNC(=O)c1ccco1)C(=O)N(C)c1ccccc1 (stereo unspecified)	.	.	.	.	.	27µM
O=C(CN1CCC(Cc2ccccc2)CC1)N1CCc2ccccc2C1	.	.	.	.	.	27µM
